Laboratory results published in PubChem BioAssay (Tox21).
Active and inactive are the calls of the source. Entries that show only a call come without a potency. Unless noted, the call rests on the fitted dose curve; in most records, active means well fitted curve in the direction sought with a large enough effect in the repeat runs; inconclusive means weak or mixed curves; inactive means no such curve, though single readings can be large; an effect the other way counts as inactive or inconclusive.

Key:
[1] = qHTS assay to identify small molecule antagonists of the thyroid receptor (TR) signaling pathway (AID 743065); further: nearly all actives have a fitted effect of over 55% in size; further: potency means the concentration at half of the fitted maximal effect
How it was run: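 GH3.TRE-Luc rat pituitary cells carrying two TR response elements driving luciferase were plated for 4 h, given compound plus 1 nM T3 (final), and incubated 23.5 h at 37 C. ONE-Glo luminescence measured reporter inhibition; CellTiter-Fluor fluorescence tracked cytotoxicity.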

[2] = tested on: thyroid hormone receptor (rat, GH3 cells); test: qHTS assay to identify small molecule agonists of the thyroid receptor (TR) signaling pathway (AID 743066; calls by dose curve)
[3] = target: Estrogen receptor (Homo sapiens) (UniProt P03372); test: qHTS assay to identify small molecule antagonists of the estrogen receptor alpha (ER-alpha) signaling pathway (AID 743069; active means well fitted curve in the direction sought with a large enough effect in the signal ratio in the repeat runs, not every such curve was filed as active; inconclusive means weak or mixed curves, or effect the other way; inactive means no such curve, though single readings can be large or run the other way; the % refers to the signal ratio)
Sequence of Estrogen receptor (Homo sapiens) (P03372 whole entry, looked up): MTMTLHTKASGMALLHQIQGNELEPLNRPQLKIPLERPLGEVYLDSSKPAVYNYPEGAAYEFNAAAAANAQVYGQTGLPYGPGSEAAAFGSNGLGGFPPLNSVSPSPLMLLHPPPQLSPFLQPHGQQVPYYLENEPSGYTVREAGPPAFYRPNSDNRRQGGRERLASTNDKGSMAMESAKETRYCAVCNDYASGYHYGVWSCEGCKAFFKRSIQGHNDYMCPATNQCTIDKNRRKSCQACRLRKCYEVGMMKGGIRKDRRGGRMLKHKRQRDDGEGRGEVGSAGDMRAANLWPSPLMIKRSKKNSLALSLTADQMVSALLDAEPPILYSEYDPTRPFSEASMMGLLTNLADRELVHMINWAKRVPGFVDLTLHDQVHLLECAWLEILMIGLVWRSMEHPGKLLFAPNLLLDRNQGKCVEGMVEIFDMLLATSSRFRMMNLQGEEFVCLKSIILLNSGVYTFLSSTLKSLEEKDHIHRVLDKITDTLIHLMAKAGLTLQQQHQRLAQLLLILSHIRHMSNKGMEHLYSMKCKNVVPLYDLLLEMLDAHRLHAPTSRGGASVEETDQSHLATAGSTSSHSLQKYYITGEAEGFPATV
How it was run: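 Screening used a UAS-driven beta-lactamase reporter integrated into HEK293 cells expressing ER-alpha, stimulated with 17beta-estradiol alongside test compounds over 18 hr at 37C; signal came from LiveBLAzer B/G FRET fluorescence.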

[4] = qHTS assay to identify small molecule antagonists of the estrogen receptor alpha (ER-alpha) signaling pathway - cell viability counter screen (AID 743074; calls by dose curve; further: nearly all actives have a fitted effect of over 45% in size)
[5] = target: Estrogen receptor (Homo sapiens) (UniProt P03372); test: qHTS assay to identify small molecule agonists of the estrogen receptor alpha (ER-alpha) signaling pathway (AID 743075; calls by dose curve; further: potency means the concentration at half of the fitted maximal effect)
[6] = target: Estrogen receptor (Homo sapiens) (UniProt P03372); test: qHTS assay to identify small molecule agonists of the estrogen receptor alpha (ER-alpha) signaling pathway using the BG1 cell line (AID 743079); details: BG1Luc4E2 cells, ERE-luciferase agonist, 22 h; activation: at 70.3 µM (top of the series); further: nearly all actives have a fitted effect of over 20% in size; further: potency means the concentration at half of the fitted maximal effect
[7] = qHTS assay to identify small molecule antagonists of the estrogen receptor alpha (ER-alpha) signaling pathway using the BG1 cell line (AID 743080; calls by dose curve;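 further: BG1 cells stimulated with 17beta-estradiol alongside compound; nearly all actives have a fitted effect of over 25% in size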)
How it was run: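 Endogenous full-length ER-alpha in BG1-Luc-4E2 cells drives a stably integrated 4×ERE luciferase gene; compounds were tested against 17beta-estradiol over 21.5 h, with luminescence and multiplexed viability fluorescence recorded.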

[8] = qHTS assay to identify small molecule antagonists of the estrogen receptor alpha (ER-alpha) signaling pathway using the BG1 cell line - cell viability counter screen (AID 743081);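 further: compound given together with 17beta-estradiol as the ER stimulus; nearly all actives have a fitted effect of over 45% in size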
[9] = target: Aryl hydrocarbon receptor (Homo sapiens) (UniProt P35869); test: qHTS assay to identify small molecule that activate the aryl hydrocarbon receptor (AhR) signaling pathway (AID 743085); further: nearly all actives have a fitted effect of over 15% in size; further: potency means the concentration at half of the fitted maximal effect;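 on activation: HG2L7.5c1 human HepG2 liver cells with stably integrated DRE-driven firefly reporter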
Sequence of Aryl hydrocarbon receptor (Homo sapiens) (P35869 whole entry, looked up): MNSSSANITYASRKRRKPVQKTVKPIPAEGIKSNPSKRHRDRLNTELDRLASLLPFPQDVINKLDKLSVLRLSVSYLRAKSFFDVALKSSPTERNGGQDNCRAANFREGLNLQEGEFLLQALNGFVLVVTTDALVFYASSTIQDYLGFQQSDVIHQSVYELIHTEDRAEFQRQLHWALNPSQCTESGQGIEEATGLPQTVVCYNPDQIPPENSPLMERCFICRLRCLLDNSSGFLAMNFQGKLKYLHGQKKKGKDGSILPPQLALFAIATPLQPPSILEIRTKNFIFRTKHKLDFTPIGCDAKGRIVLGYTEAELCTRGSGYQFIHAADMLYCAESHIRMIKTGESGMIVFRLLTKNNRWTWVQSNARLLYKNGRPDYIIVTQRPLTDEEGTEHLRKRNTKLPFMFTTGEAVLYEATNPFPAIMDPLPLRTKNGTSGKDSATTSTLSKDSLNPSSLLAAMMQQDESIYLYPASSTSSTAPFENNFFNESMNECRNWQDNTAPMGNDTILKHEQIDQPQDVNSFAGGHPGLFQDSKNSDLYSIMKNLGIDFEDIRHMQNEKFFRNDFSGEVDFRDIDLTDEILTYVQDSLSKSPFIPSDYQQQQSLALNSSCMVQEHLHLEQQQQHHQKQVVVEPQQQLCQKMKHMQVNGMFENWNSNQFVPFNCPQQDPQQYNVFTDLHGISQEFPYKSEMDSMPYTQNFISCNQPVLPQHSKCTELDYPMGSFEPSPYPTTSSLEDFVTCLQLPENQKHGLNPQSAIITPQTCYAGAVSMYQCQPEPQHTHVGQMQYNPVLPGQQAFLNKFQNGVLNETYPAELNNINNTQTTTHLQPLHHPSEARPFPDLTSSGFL
How it was run: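 Steps: seed HepG2-AhR-luc cells; allow 5 h at 37C; pin-transfer test compound or vehicle; incubate 24 h at 37C; add viability dye (30 min, 37C) and read fluorescence; add luciferase substrate (30 min, RT) and read luminescence.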

[10] = qHTS assay to identify small molecule that activate the aryl hydrocarbon receptor (AhR) signaling pathway - cell viability counter screen (AID 743086); further: nearly all actives have a fitted effect of over 45% in size; further: potency means the concentration at half of the fitted maximal effect
How it was run: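 HepG2-AhR-luc (HG2L7.5c1) cells, 4000/well, were preincubated 5 h at 37C, exposed to compound in qHTS format for 24 hr at 37C, then given CellTiter-Fluor for 30 min; viability was read as fluorescence in the reporter wells.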

[11] = target: Peroxisome proliferator-activated receptor gamma (Homo sapiens) (UniProt P37231); test: qHTS assay to identify small molecule agonists of the peroxisome proliferator-activated receptor gamma (PPARg) signaling pathway (AID 743094; active means well fitted activation curve with a large enough effect in the signal ratio in the repeat runs, not every such curve was filed as active; inconclusive means weak or mixed curves, or effect the other way; inactive means no such curve, though single readings can be large or run the other way; the % refers to the signal ratio)
Sequence of Peroxisome proliferator-activated receptor gamma (Homo sapiens) (P37231 whole entry, looked up): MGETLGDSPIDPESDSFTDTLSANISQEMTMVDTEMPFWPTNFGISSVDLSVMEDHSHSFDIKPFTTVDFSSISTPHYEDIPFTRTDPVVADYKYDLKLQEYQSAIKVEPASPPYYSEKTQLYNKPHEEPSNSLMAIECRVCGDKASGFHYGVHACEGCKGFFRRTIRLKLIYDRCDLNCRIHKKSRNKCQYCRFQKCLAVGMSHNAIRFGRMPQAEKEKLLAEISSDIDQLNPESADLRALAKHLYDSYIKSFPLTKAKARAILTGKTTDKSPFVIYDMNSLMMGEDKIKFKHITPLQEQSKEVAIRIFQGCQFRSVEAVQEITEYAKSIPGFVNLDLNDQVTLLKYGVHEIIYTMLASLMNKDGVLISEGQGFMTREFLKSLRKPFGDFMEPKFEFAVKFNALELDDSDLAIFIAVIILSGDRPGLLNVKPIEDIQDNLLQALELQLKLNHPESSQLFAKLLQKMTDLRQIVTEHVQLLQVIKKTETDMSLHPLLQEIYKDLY
How it was run: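 Fluorescence-based beta-lactamase readout in HEK293H PPARg UAS-bla cells after 17 h compound exposure (37C) and 1 h B/G FRET substrate incubation at room temperature.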

[12] = target: Peroxisome proliferator-activated receptor gamma (Homo sapiens) (UniProt P37231); test: qHTS assay to identify small molecule antagonists of the peroxisome proliferator-activated receptor gamma (PPARg) signaling pathway (AID 743191; calls by dose curve; further: nearly all actives have a fitted effect of over 30% in size; further: potency means the concentration at half of the fitted maximal effect)
How it was run: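 GeneBLAzer PPARg UAS-bla HEK293H cells carrying a UAS-driven beta-lactamase reporter were plated at 3000 cells/well, preincubated 5 h at 37C, then given compound for 17 h at 37C; LiveBLAzer B/G FRET substrate was read after 1 h at room temperature.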

[13] = qHTS assay to identify small molecule antagonists of the peroxisome proliferator-activated receptor gamma (PPARg) signaling pathway - cell viability counter screen (AID 743194); further: nearly all actives have a fitted effect of over 55% in size; further: potency means the concentration at half of the fitted maximal effect
How it was run: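 PPARg-UAS-bla HEK293H cells were plated, rested 5 h at 37 C, then treated with compounds plus rosiglitazone (50 nM final) for 17 h at 37 C; viability was then read by CellTiter-Glo luminescence after 30 min at room temperature.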

[14] = qHTS assay for small molecule agonists of the antioxidant response element (ARE) signaling pathway (AID 743202; active means well fitted activation curve with a large enough effect in the signal ratio in the repeat runs, not every such curve was filed as active; inconclusive means weak or mixed curves, or effect the other way; inactive means no such curve, though single readings can be large or run the other way; the % refers to the signal ratio; further: potency means the concentration at half of the fitted maximal effect)
How it was run: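 Steps: seed ARE-bla HepG2 cells (2,000/well); incubate 5 h at 37 C; add compounds by pin tool; incubate 16 h at 37 C; add FRET substrate; read fluorescence after 2 h at RT.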

[15] = qHTS assay for small molecule activators of the heat shock response signaling pathway - cell viability counter screen (AID 743209); further: nearly all actives have a fitted effect of over 50% in size; further: potency means the concentration at half of the fitted maximal effect
How it was run: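 To flag cytotoxic compounds, HSE-bla HeLa cells plated at 1500 cells/well were dosed for 5 h at 37 C, followed by the reporter FRET read and then CellTiter-Glo, with luminescence recorded 30 min after reagent addition.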

[16] = qHTS assay to identify small molecule antagonists of the thyroid receptor (TR) signaling pathway - cell viability counter screen (AID 743064); further: nearly all actives have a fitted effect of over 50% in size; further: potency means the concentration at half of the fitted maximal effect
How it was run: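 Plate GH3.TRE-Luc cells; incubate 4 h at 37 °C; add compound, then T3 to 1 nM final; incubate 23.5 h; add CellTiter-Fluor; incubate 30 min at 37 °C, 5% CO2; read fluorescence.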

Aromatase (Homo sapiens) = Aromatase (Homo sapiens) (UniProt P11511); test: qHTS assay to identify aromatase inhibitors (AID 743083); further: nearly all actives have a fitted effect of over 55% in size; further: potency means the concentration at half of the fitted maximal effect
Sequence of Aromatase (Homo sapiens) (P11511 whole entry, looked up): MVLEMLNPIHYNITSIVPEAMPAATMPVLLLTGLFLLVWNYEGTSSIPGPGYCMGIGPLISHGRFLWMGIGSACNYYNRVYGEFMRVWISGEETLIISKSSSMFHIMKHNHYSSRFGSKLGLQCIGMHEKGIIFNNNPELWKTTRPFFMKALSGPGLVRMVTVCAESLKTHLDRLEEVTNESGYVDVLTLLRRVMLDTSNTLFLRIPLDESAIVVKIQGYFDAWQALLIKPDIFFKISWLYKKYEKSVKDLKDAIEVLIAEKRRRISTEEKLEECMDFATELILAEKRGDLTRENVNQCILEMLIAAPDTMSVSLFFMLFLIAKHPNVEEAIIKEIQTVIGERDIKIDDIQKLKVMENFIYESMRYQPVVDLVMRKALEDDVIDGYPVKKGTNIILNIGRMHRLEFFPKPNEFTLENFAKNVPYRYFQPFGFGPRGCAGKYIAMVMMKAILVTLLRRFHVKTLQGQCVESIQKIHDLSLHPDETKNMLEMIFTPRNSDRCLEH

[17] = qHTS assay to identify aromatase inhibitors - cell viability counter screen (AID 743084);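 further: cells stimulated with testosterone during compound exposure; nearly all actives have a fitted effect of over 55% in size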; further: potency means the concentration at half of the fitted maximal effect
[18] = qHTS assay for small molecule agonists of the antioxidant response element (ARE) signaling pathway - cell viability counter screen (AID 743203; calls by dose curve; further: nearly all actives have a fitted effect of over 55% in size; further: potency means the concentration at half of the fitted maximal effect)
How it was run: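 Parallel cytotoxicity read-out for the ARE-bla screen: HepG2 reporter cells, 16 hrs with compounds, then CellTiter-Glo luminescence.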

[19] = qHTS assay for small molecule activators of the heat shock response signaling pathway (AID 743210; active means well fitted activation curve with a large enough effect in the signal ratio in the repeat runs, with a control signal flat, not every such curve was filed as active; inconclusive means weak or mixed curves; the % refers to the signal ratio;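 further: HeLa cells with beta-lactamase reporter driven by heat shock elements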)
How it was run: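 Activation of heat shock element-controlled beta-lactamase expression is measured in HeLa cells by LiveBLAzer FRET fluorescence, with compound exposure lasting 5 h at 37 C and substrate loading 2.5 h at room temperature.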

| Compound | Potency [1] | outcome [2] | Potency [3] | Potency [4] | Potency [5] | Potency [6] | Potency [7] | Potency [8] | Potency [9] | Potency [10] | Potency [11] | Potency [12] | Potency [13] | Potency [14] | Potency [15] | Potency [16] | Potency (Aromatase (Homo sapiens)) | Potency [17] | Potency [18] | Potency [19] |
| --- | --- | --- | --- | --- | --- | --- | --- | --- | --- | --- | --- | --- | --- | --- | --- | --- | --- | --- | --- | --- |
| O=C1c2ccccc2C(=O)C1(O)O | 54.8 µM (active) | inactive | inactive | inactive | inactive | inactive | inactive | inactive | 61.4 µM (active) | inactive | inactive | inactive | inactive | inactive | inactive |  |  |  |  |  |
| CCCCCCCC/C=C\CCCCCCCCCCCC(=O)O |  |  | inactive | inactive | inactive |  | inactive | inactive |  | inactive | inactive |  | inactive | inactive | inactive | inactive | inactive | inactive | inactive | inactive |
| O=[N+]([O-])c1ccc(Nc2ccc(Nc3ccccc3)c(S(=O)(=O)O)c2)c([N+](=O)[O-])c1 |  | inactive |  | inactive |  |  |  |  | inactive |  | inactive | inactive | inactive |  | inactive | 48.6 µM (active) | inactive |  | inactive | inactive |
| Nc1nnc(-c2ccc([N+](=O)[O-])o2)o1 |  |  | inactive | inactive | inactive |  |  |  |  | 54.5 µM (active) | inactive | inactive |  |  | inactive | 61.1 µM (active) | 48.6 µM (active) | 61.1 µM (active) | 48.6 µM (active) |  |
| CCCCCC#CC(=O)OC | inactive | inactive | inactive | inactive | inactive | inactive | inactive | inactive | inactive | inactive | inactive | inactive | inactive | inactive | inactive |  | inactive | inactive | inactive |  |
| CCOC(=O)c1ccc(I)cc1 | inactive | inactive | inactive | inactive | inactive | inactive | inactive | inactive | inactive | inactive | inactive | inactive | inactive | inactive | inactive |  | inactive | inactive | inactive | inactive |
| CCCC(C(=O)OCCN(CC)CC)(c1ccccc1)c1ccccc1 |  |  | inactive | inactive | inactive | inactive | inactive |  | inactive |  | inactive |  |  |  | inactive | 23.7 µM (active) |  |  | inactive |  |
| N#CCCN(CCO)CCO | inactive | inactive | inactive | inactive | inactive | inactive | inactive | inactive | inactive | inactive |  |  | inactive |  | inactive |  | inactive | inactive | inactive | inactive |
| O=C(O)c1ccc(OCCCOc2ccc(C(=O)O)cc2)cc1 |  |  |  | inactive |  |  |  | inactive | inactive | inactive | inactive |  |  | inactive | inactive | inactive | inactive | inactive | inactive |  |
| CCOC(=O)[C@H](CCc1ccccc1)N[C@@H](C)C(=O)N(CC(=O)O)C1Cc2ccccc2C1 | inactive | inactive | inactive |  | inactive | inactive | inactive | inactive | inactive | inactive | inactive | inactive | inactive | inactive | inactive |  | inactive | inactive | inactive | inactive |
| COc1ccccc1Oc1c(NS(=O)(=O)c2ccc(C(C)(C)C)cc2)nc(-c2ncccn2)nc1OCCO |  |  | inactive |  | inactive | inactive | inactive | inactive | inactive | inactive | inactive |  | inactive |  | inactive | inactive | inactive | inactive | inactive |  |
| O=C1c2ccccc2C(=O)C1c1ccc(Br)cc1 |  |  | inactive | inactive | inactive | inactive | inactive | inactive | 11.9 µM (active) | inactive | inactive |  |  |  | inactive | inactive | inactive | inactive | inactive |  |
| O=c1c(O)c(-c2ccc(O)cc2)oc2cc(O)cc(O)c12 |  | inactive |  | inactive |  |  |  | inactive |  | inactive |  |  | inactive | inactive | inactive |  |  | inactive | inactive | inactive |
| CS(=O)(=O)c1ccc(-c2cn3ccccc3n2)cc1 |  |  |  |  |  |  |  |  |  |  |  |  | inactive | inactive |  |  |  |  |  |  |
| C/C=C(/C(=C/C)c1ccc(O)cc1)c1ccc(O)cc1 |  | inactive |  | inactive | 0.0006 µM [inconclusive] (active) | 0.0003 µM (active) | inactive | inactive | inactive |  | inactive | 29.8 µM (active) |  | 15 µM (active) | inactive |  | inactive | inactive | inactive |  |
| COC(=O)c1nc(Cl)c(Cl)nc1N |  |  |  |  |  |  |  |  |  |  |  |  | 26.6 µM (active) |  | 5.31 µM (active) |  |  |  | 23.7 µM (active) |  |
| CN(C(=O)CN(CCO)CC(=O)N(C)C(C)(C)Cc1ccccc1)C(C)(C)Cc1ccccc1 |  | inactive |  | inactive |  |  |  | inactive |  | inactive |  |  |  | inactive | inactive |  |  |  | inactive |  |
| CC(CC1c2ccccc2CCc2ccccc21)CN(C)C (stereo not drawn) |  |  |  |  |  |  |  |  |  |  |  |  |  |  | inactive |  |  |  | inactive |  |
| CCCCN(CCN(CCCC)C(=O)N1CCOCC1)C(=O)N1CCOCC1 |  |  |  |  |  |  |  |  |  |  |  |  | inactive | inactive | inactive |  |  |  | inactive |  |
| OC(CCN1CCCC1)(c1ccccc1)C1CCCCC1 (stereo not drawn) |  | inactive |  | inactive |  |  |  | inactive | inactive | inactive | inactive | inactive | inactive | inactive | inactive |  | inactive | inactive | inactive |  |
| OC1(c2ccccc2)CCNCC1 |  |  |  |  |  |  |  |  |  |  |  | inactive | inactive | inactive | inactive |  |  |  | inactive | inactive |
| O=C1Cc2cc(Cl)ccc2N1 |  |  |  |  |  |  |  |  |  |  |  | inactive | inactive | 21.1 µM (active) | inactive |  |  |  | inactive | inactive |
| CCOC(=O)/C=C/C(=O)OCC |  |  | inactive | inactive | inactive | inactive | inactive | inactive | inactive | inactive | inactive | inactive | inactive |  | inactive |  | inactive | inactive | inactive | inactive |
| CN(C)CCN1C(=O)c2ccccc2N(C)c2ccccc21 |  | inactive | inactive | inactive | inactive | inactive | inactive | inactive | inactive | inactive | inactive | inactive | inactive | inactive | inactive |  | inactive | inactive | inactive | inactive |
